Assay outcomes (PubChem)
An excerpt weighted towards active compounds, which were near 3.2% of everything screened.
CRFBP-R2 agonist: agonists of CRF-BP/CRF-R2 complex, primary screen, cell-based, HEK293, calcium dye fluorescence, uHTS | CRF-binding protein / CRF receptor 2 complex (human) | calcium dye fluorescence (FLIPR); percent of saturating CRF peptide response | activation, % at 13.2 µM | 0.46% of 350,000 active;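 active = activation of at least 50%, plus an integration ratio under a set limit after plate pattern correction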
PfG6PD inh: PfG6PD enzyme inhibitors, primary screen, biochemical, fluorescence intensity, uHTS. glucose-6-phosphate dehydrogenase-6-phosphogluconolactonase (Plasmodium falciparum 3D7). PfGluPho enzyme, NADPH resazurin-diaphorase fluorescence. inhibition, % at 20 µM. 0.78% of 350,000 active. AID 504690, 2011;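 active = inhibition reaching at least a set limit at 20 µM in the primary screen, cut at about 59% in these data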
Cardio protect: cardioprotection against H2O2-induced cell death, primary screen, uHTS, H9c2 cells, ATPLite luminescence. H9c2 cardiomyocytes, H2O2 injury protection, 2 h. protection from H2O2 cell death, % at 20 µM. 0.63% of 360,000 active. AID 588492, 2011;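 active = compounds giving at least 50% protection of heart cells from peroxide-induced death in the single-dose screen, raw or plate-pattern-corrected value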
FAS TE block: FAS thioesterase domain inhibitors, primary screen, biochemical, fluorescence intensity, uHTS. recombinant FAS-TE, OMFH fluorogenic substrate, fluorescence endpoint. inhibition, % at 15 µM. 0.67% of 360,000 active;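 active = compounds whose normalised, plate-corrected inhibition of enzyme fluorescence in the single-dose primary screen is 50% or more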
Target sequence (P49327 whole entry, looked up, the tested form may be a part): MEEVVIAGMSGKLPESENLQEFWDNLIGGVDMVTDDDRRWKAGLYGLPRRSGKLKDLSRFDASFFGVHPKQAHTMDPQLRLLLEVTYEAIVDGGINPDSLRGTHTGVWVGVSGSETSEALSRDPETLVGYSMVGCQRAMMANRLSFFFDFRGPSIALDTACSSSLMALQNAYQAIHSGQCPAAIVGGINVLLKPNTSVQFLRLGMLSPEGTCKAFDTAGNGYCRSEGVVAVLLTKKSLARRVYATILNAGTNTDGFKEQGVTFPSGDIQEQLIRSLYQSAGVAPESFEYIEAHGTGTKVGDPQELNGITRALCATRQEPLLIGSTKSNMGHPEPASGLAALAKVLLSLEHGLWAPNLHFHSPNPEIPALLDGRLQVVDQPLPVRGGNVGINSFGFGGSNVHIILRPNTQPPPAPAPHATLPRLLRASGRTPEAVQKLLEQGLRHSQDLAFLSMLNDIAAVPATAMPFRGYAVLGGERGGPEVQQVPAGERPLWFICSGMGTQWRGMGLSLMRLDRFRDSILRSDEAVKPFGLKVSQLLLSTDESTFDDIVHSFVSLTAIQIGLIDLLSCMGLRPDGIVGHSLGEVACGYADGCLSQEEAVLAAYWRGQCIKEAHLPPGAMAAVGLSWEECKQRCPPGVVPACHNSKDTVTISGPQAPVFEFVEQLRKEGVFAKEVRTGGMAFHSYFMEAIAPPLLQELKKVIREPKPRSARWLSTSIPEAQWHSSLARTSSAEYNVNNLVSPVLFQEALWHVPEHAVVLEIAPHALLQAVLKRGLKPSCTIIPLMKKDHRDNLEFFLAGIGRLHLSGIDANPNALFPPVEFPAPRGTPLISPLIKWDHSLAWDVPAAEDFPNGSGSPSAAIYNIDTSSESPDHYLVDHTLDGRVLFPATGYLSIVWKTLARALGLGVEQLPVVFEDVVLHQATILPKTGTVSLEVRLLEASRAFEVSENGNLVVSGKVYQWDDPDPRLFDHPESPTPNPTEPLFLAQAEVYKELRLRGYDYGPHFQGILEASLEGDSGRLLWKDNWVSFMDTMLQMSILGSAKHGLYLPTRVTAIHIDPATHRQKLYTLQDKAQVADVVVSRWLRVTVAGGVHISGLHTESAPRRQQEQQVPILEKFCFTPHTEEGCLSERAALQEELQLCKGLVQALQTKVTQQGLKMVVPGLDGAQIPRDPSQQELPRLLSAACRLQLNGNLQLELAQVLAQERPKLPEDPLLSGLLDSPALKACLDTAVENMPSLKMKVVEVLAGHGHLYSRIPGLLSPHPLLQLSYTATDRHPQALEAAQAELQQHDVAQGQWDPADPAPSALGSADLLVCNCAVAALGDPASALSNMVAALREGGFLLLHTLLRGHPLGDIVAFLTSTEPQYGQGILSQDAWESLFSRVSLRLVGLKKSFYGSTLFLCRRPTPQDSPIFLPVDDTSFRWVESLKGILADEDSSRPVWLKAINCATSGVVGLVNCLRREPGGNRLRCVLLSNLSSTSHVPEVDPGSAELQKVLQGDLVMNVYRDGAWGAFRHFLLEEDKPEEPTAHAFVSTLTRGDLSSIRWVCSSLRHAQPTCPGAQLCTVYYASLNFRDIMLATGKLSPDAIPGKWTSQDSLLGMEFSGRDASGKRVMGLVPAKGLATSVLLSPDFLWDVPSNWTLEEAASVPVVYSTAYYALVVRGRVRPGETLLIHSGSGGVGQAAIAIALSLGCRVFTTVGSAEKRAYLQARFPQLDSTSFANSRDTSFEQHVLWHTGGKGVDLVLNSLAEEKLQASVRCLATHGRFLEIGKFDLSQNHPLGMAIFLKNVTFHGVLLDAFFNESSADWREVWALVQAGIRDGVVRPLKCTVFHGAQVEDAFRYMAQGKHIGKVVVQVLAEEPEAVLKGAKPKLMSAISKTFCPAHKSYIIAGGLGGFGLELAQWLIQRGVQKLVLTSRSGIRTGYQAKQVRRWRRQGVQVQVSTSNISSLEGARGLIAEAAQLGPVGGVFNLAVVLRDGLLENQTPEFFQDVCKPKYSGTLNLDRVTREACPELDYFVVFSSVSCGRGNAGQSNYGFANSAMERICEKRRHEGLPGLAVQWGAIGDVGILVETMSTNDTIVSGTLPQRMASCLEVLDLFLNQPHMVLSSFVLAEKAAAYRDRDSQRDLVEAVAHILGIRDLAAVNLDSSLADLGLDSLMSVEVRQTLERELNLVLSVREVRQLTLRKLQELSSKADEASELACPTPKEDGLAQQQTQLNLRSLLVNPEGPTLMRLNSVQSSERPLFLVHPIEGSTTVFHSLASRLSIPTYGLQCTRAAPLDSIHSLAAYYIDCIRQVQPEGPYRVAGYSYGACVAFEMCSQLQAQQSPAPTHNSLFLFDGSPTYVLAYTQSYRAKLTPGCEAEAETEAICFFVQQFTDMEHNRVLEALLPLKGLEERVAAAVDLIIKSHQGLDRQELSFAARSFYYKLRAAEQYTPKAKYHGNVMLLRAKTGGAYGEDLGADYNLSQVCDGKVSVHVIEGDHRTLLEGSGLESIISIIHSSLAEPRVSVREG
aDG glyco up: activators of alpha-DG glycosylation, primary screen, uHTS, Pro5-aDG cells, AlphaScreen; alpha-DG glycosylation AlphaScreen (IIH6); 0% Pro5, 100% B10-LARGE cell signal; activation, % at 10 µM; 0.22% of 360,000 active; AID 624168, 2012;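 active = activation of at least 8% versus controls, or a plate z-score of at least 8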;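 note: Pro5 are CHO cells carrying HIG-tagged alpha-DG that lacks glycosylation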
CRFR2-BP antag: antagonists of CRF-BP/CRF-R2 complex, primary screen, cell-based, HEK293, calcium dye fluorescence, uHTS. 0.59% of 350,000 active. AID 588475, 2011. CRF-induced calcium fluorescence. inhibition, % at 11.8 µM;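 active = inhibition of the ligand-induced calcium signal above about 50% at the single tested concentration, limit read from the data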
Large screens that a line does not name were inactive.

COc1ccccc1C(c1nnnn1Cc1ccccc1)N1CCN(C2CCCC2)CC1 (stereo unspecified)	none
S=c1[nH]cc(-c2ccccc2)[nH]1	none
O=C(CNc1ccccc1)N/N=C/c1ccc([N+](=O)[O-])cc1	none
Cc1ccc(N2C(=O)c3sc4nnc(C)c(=O)n4c3C2=O)cc1	CRFR2-BP antag 52
COC1=CC(=O)C(OC)=C(OC)C1=O	PfG6PD inh 120
COc1cccc(-c2c(C(=O)N/N=C/c3cccs3)nnn2-c2nonc2N)c1	PfG6PD inh 59
C=C1C(C(=O)Nc2ccccc2)C1C(=O)Nc1ccccc1 (stereo unspecified)	CRFR2-BP antag 59.5
CCN1C[C@@H]2[C@@H]3C(=O)N(Cc4ccccc4)C(=O)[C@@H]3[C@](CC)(C(=O)OC)N2C1=NC	none
C/C(Cn1cnc([N+](=O)[O-])n1)=N\NC(=O)c1ccccc1	none
COc1ccc(CN(C)S(=O)(=O)c2nnc(NC(=O)c3cccc(F)c3)s2)cc1	none
Oc1c(Cl)cc(Cl)cc1C=Nc1ccc(Br)cc1	none
COc1cccc2c1C(=O)c1c(O)c3c(c(O)c1C2=O)CC(O)(C(=O)CO)CC3OC1CC(N(C)C)C(O)C(C)O1 (stereo unspecified)	CRFBP-R2 agonist 91
COc1cccc(CN(C)C(=O)C(Cc2ccccc2)NC(=O)c2ccccc2)c1OC (stereo unspecified)	Cardio protect 57.2
CC(=O)Nc1ccc(NC(=O)COC(=O)c2cc([N+](=O)[O-])ccc2N2CCOCC2)cc1	none
O=C(CC(=O)N/N=C/c1ccccc1O)NCc1cccnc1	Cardio protect 63
Cn1nccc1NC(=O)COCC(=O)O	none
CCOC1=C2[C@@H](CN(S(=O)(=O)c3ccccc3)[C@H]2c2ccccc2)[C@H]2C(=O)N(c3ccccc3)C(=O)[C@H]2C1	none (no result: CRFBP-R2 agonist, PfG6PD inh, CRFR2-BP antag)
O=C(Cc1ccccc1)NCCCc1ccccc1	none
CC[C@@H](C(=O)[C@@H](C)[C@@H](O)[C@H](C)[C@@H]1O[C@@H]([C@@H](CC)C(=O)O)CC[C@@H]1C)[C@H]1O[C@]2(C=C[C@@H](O)[C@]3(CC[C@@](C)([C@H]4CC[C@](O)(CC)[C@H](C)O4)O3)O2)[C@H](C)C[C@@H]1C	none
Cc1c(Cl)c([N+](=O)[O-])nn1CCCC(=O)N1CCN(c2ccccc2)CC1	none
C/C(=N\NC(=O)c1nnn(-c2nonc2N)c1CN1CCc2ccccc21)c1ccccc1O	Cardio protect 58
OCC(CO)(CO)N=Cc1cc(Br)ccc1O	Cardio protect 58
COc1cc(-c2cc3nc(NCCOc4ccccc4)ccn3n2)cc(OC)c1OC	Cardio protect 92 (no result: CRFBP-R2 agonist, PfG6PD inh, CRFR2-BP antag)
Cc1cc(N2CCOCC2)nc(NCc2ccccc2)n1	CRFBP-R2 agonist 121.8
O=C(COc1cccc2cccnc12)N/N=C1\SCC(=O)N1Cc1ccccc1	none
COc1ccccc1-c1cc2c(c3c1ccn3C)C1CCC2C1 (stereo unspecified)	none (no result: CRFBP-R2 agonist, PfG6PD inh, CRFR2-BP antag)
Cn1cccc1/C=N/n1c(-c2ccco2)n[nH]c1=S	none
COc1ccc(C2=Nn3c(nnc3-c3ccco3)SC2)cc1	CRFR2-BP antag 67.8
O=C(Nc1ccc(N2CCCCC2)cc1)c1cccnc1	none
COc1ccc(-c2cc3nc(-c4ccccc4)cc(N4CCN(C(=O)c5ccoc5)CC4)n3n2)cc1	Cardio protect 54
O=Nc1c(O)n(Cc2c(Cl)cccc2Cl)c2ccccc12	CRFBP-R2 agonist 163
COC(=O)c1ccc(NC(=O)c2cccc(C)c2)cc1	none
CCOC(=O)c1ccc(-c2c(-c3ccccc3OC)sc3ccc(OC)cc23)cc1F	none
COc1ccccc1/C=C/C=N/NC(=O)c1ccc(=O)n(C)c1	none
CC(C)n1c(=O)[nH][nH]c1=S	PfG6PD inh 74.7
O=C(O)c1ccc(-n2ncc3c2/C(=C\c2cccc([N+](=O)[O-])c2)CC3)cc1	none
C=CCN1C(=O)/C(=C2/Sc3ccccc3N2CC)SC1=S	none
COC(=O)c1ccc(CSc2nc3ccccc3c(=O)n2-c2ccccc2)o1	CRFR2-BP antag 52.6
CC(C)(C)c1ccc(C(=O)N2CCC(=O)N(C(CO)Cc3ccccc3)CC2)cc1 (stereo unspecified)	CRFBP-R2 agonist 51
C=CCn1c(SCC(=O)c2ccc(O)c(O)c2)nnc1-c1ccc(C)cc1	Cardio protect 62
COc1ccccc1NC(=O)CCn1c(=O)c2cccn2c2ccccc21	none
CCN(c1ccccc1)S(=O)(=O)c1ccc(N2CCN(c3ccc(OC)cc3)CC2)nc1	none
COc1ccc(-c2nnc(C3CCN(S(=O)(=O)c4ccccc4)CC3)o2)cc1	none
Cc1ccsc1C(=O)N1CCC1(C)C(=O)NS(=O)(=O)c1ccccc1 (stereo unspecified)	none (no result: CRFBP-R2 agonist, PfG6PD inh, CRFR2-BP antag)
CN(C)c1ccc(/C=C(/C#N)C(=O)NCc2ccccc2)o1	CRFBP-R2 agonist 108.0
COc1ccc(-n2nnnc2SCC(=O)c2ccc(O)c(O)c2)cc1	Cardio protect 60
CCCN1C(=O)/C(=C\c2nc3ccccc3c(=O)[nH]2)c2ccccc21	Cardio protect 65.7
Cc1ccc(-c2c[n+](CC(=O)Nc3nc(-c4ccc(F)cc4)cs3)c3n2CCC3)cc1	CRFR2-BP antag 63
CCOC(=O)c1c(-c2ccccc2)oc2ccc(OC(C)=O)cc12	none
CCn1cc(C(=O)Nc2ccc3c(c2)OCCO3)c2cc(OC)c(OC)cc2c1=O	none
COc1cccc(-c2nnc3sc(-c4ccccn4)nn23)c1	Cardio protect 88
Cc1[nH]c(=O)[nH]c(=O)c1S(=O)(=O)N1CCCC(C(=O)N2CCN(c3ccccc3Cl)CC2)C1 (stereo unspecified)	CRFR2-BP antag 73.6
CCN(CC)c1ccc(/C=c2\sc3nc4ccccc4n3c2=O)c(O)c1	CRFBP-R2 agonist 165
Cc1ccc(C)c(N2CCN(S(=O)(=O)c3ccc4c(c3)C(C)(C)C(=O)N4C)CC2)c1	CRFR2-BP antag 127
O=[N+]([O-])c1ccc(O)c(-c2cc(C(F)(F)F)nc(-c3ccccc3)n2)c1	CRFBP-R2 agonist 62, CRFR2-BP antag 59
Cn1c(=O)c2[nH]c(-c3ccccc3Cl)c(O)c2n(C)c1=O	CRFBP-R2 agonist 55
COc1ccc(OC)c(NC(=S)NCc2cccnc2)c1	none
CCOC(=O)c1cn2nc(Oc3cccc(F)c3)ccc2n1	CRFR2-BP antag 62
O=C(/C=C/c1ccc(O)c(O)c1)c1ccc(S(=O)(=O)N2CCCCCC2)cc1	Cardio protect 73.9
N#Cc1c(-c2ccco2)cc(-c2cccnc2)nc1N	Cardio protect 87
Cc1cccc(-n2ncc3c2CCCC3NC(=O)CCCN2CCCCC2=O)c1C (stereo unspecified)	none
